High-throughput results as filed in PubChem BioAssay.
HT1080-NT tox – kills 2HG-producing HT-1080-NT fibrosarcoma cells. Potency, µM (series often up to 46.1 µM), without a hit: at the highest dose activity, negative = less viability, actives largely listed as cytotoxic. HT-1080-NT fibrosarcoma viability, CellTiter-Glo ATP luminescence, 48 h. AID 686970. 1.6% of 360,000 active;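 note: NT is the 2HG producing partner of a matched IDH1 knockdown line; 0% = DMSO-treated cells and -100% = media-only wells without cells; nearly all actives have a fitted effect of over 55% in size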
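Read-out is CellTiter-Glo luminescence after 10 minutes at room temperature, following 48 hours' compound treatment of HT-1080-NT cells (750 cells/well, RPMI, 5% FBS, 37 degrees C).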
HepG2 tox – HepG2 cytotoxicity, counter-screen for TGF-b inhibitors | 0.76% of 410,000 active | AID 588856 | HepG2 CAGA-GFP viability, ATP luminescence, 18 h | Potency, µM (doses to about 46.1 µM), for the others: top-dose activity change, negative = cytotoxicity, hits mostly cytotoxic
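HepG2 CAGA-GFP cells (1000/well, DMEM with 1% FBS) received compound, then TGF-beta at 500 pg/mL final, and were incubated 18 hours at 37 degrees C. Viability was read by CellTiter-Glo luminescence. Media-only wells were set as complete cell-killing and DMSO as no toxicity.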
TGFb inhibitor – blocks TGF-b signaling | HepG2 CAGA-GFP TGF-b/SMAD3 reporter, GFP fluorescence, 18 h; TGF-beta stimulated, 500 pg/mL final | Potency, µM (doses to about 46.1 µM), for the others: at the highest dose activity, negative = inhibition, actives largely listed as inhibitors | 1.2% of 410,000 active; note: % is set by controls: 0 for no effect and ±100 for the full control effect; nearly all actives have a fitted effect of over 65% in size
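TGF-beta reporter screen: HEPG2 CAGA-GFP, 1% FBS, 500 pg/mL TGF-beta final, 18 h; per-cell GFP summed per well; curves fitted and categorized by class.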
TDP1 cell noCPT – qHTS for Inhibitors of human tyrosyl-DNA phosphodiesterase 1 (TDP1): qHTS in cells in absence of CPT; DT40 Tdp1-/- hTDP1 cells, no CPT, ATP luminescence, 48 h; Potency, µM (doses to about 46.2 µM), inactives show at the top dose activity change, negative = growth inhibition, usual class: inhibitors; 15% of 420,000 active; note: % is set by controls: 0 for no effect and ±100 for the full control effect; nearly all actives have a fitted effect of over 55% in size
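Seeded 400 DT40-hTDP1 cells/well (vehicle DMSO, no 20 nM CPT); pinned compounds; ≥48 hr at 37 °C; CellTiter-Glo luminescence as viability measure.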
HT1080 IDH1KD tx – kills HT-1080 cells with IDH1 knockdown | HT-1080 IDH1 knockdown viability, ATP luminescence, 48 h | Potency, µM (top dose mostly 46.1 µM), for inactives: top-dose activity, negative = toxicity, most hits filed as cytotoxic | 2% of 360,000 active | AID 686971;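 note: 0% = DMSO wells and -100% = cell-free medium wells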
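Knockdown cells (IDH1KD HT-1080) received compounds 2 h after plating at 750 cells/well and were kept 48 h at 37 °C in 5% FBS RPMI. A CellTiter-Glo luminescence read gave % activity for curve fitting.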
DT40 TDP1 CPT – growth inhibition of DT40 Tdp1-/-;hTDP1 cells with camptothecin (screen for TDP1 inhibitors); chicken DT40 Tdp1-/-;hTDP1 cells + 20 nM CPT, ATP luminescence, 48 h; Potency, µM (doses to about 46.2 µM), for the others: top-dose activity change, negative = growth inhibition, actives largely listed as inhibitors; 12% of 420,000 active; note: % is set by controls: 0 for no effect and ±100 for the full control effect; nearly all actives have a fitted effect of over 55% in size
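Cell growth measured by CellTiter-Glo luminescence after a minimum 48 h, 37 C compound exposure with 20 nM CPT in Tdp1-knockout DT40 cells stably expressing hTDP1, seeded 400/well; qHTS titration format.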
Active calls of the source: *; ? = inconclusive; . = no result given. Only some compounds are listed: those with a hit (about 17% of all), similar ones and a draw of the others. Calls come from the whole dose curve; as a rule, active = well fitted curve in the direction sought with a large enough effect; inconclusive = small, poorly fitted or top-dose-only effect, or another doubt; inactive = no such curve, though single readings can be large; an effect the other way counts as inactive or inconclusive. Potency is the fitted concentration of half-maximal effect.

SMILES	HT1080-NT tox	HepG2 tox	TGFb inhibitor	TDP1 cell noCPT	HT1080 IDH1KD tx	DT40 TDP1 CPT
Cc1ccc(N/C(N)=N/c2nc(CSc3ccccn3)cc(=O)[nH]2)c(C)c1	18%	-90%	5%	18µM*	?	?
O=C(O)c1ccc(-n2ncc3c2/C(=C/c2cccc([N+](=O)[O-])c2)CC3)cc1	10%	2%	10%	?	6%	16µM*
COc1c([N+](=O)[O-])ccc(N)c1N	.	2%	-1%	-21%	.	-18%
CCOc1ccc(N(CC(=O)NCCc2ccc(C)cc2)S(=O)(=O)c2c(C)noc2C)cc1	-10%	-24%	-5%	?	-11%	23µM*
Cc1cccn2c(=O)c3cc(C(=O)N(C)C)n(C)c3nc12	17%	-32%	-10%	?	6%	-15%
COc1cccc2[nH]c3c(=O)n(CCCN4CCOCC4)cnc3c12	0%	-41%	9%	-3%	2%	-2%
CC(C)(C)c1cc2ncnc(N3CCCCC3)c2s1	-13%	-7%	0%	29µM*	-6%	13µM*
O=C(CCN1CCN(c2ccccc2)CC1)N/N=C/c1ccc([N+](=O)[O-])o1	-13%	-64%	?	?	?	10µM*
CCN1C(=O)C(O)(c2c(C)[nH]c3ccccc23)c2ccccc21 (configuration not stated)	.	0%	-2%	?	.	?
CCC(=O)N1CCN(c2ccccc2NC(=O)c2ccc([N+](=O)[O-])o2)CC1	?	-150%	16µM*	18µM*	-27%	18µM*
CCOc1ccc(S(=O)(=O)N2CCN(c3cccc(C(F)(F)F)c3)CC2)cc1OCC	.	-30%	-29%	?	.	?
O=C(c1ccc(N2CCN(C(=O)c3ccccc3Br)CC2)cc1)c1cccc(F)c1	-24%	-8%	0%	26µM*	?	16µM*
COCc1nnc(NC(=O)c2c(-c3c(Cl)cccc3Cl)noc2C)s1	?	-22%	2%	?	21µM*	13µM*
CC(=O)Nc1ccc(NC(=O)C(C)OC(=O)c2cccc(S(=O)(=O)N3CCCCCC3)c2)cc1 (configuration not stated)	4%	16%	5%	?	9%	-24%
CC(C)(C)NC(=O)C(c1ccc(-c2ccccc2)cc1)N(C[C@H]1CC[C@@H]([C@@H]2CC[C@H](CO)O2)O1)C(=O)c1ccc(C(C)(C)C)cc1 (some centres not stated)	?	-96%	?	21µM*	?	?
Cc1occc1-c1nnc(SCC(=O)Nc2nc(-c3ccccc3)cs2)o1	?	-16%	?	?	?	-28%
Cc1ccc(NS(=O)(=O)c2ccc(C(=O)N3CCCCCC3)cc2)cc1	-2%	6%	?	?	-3%	?
CC(C)(C)NC(=O)C(c1ccc(F)cc1)N(C(=O)CCC(=O)Nc1ccccn1)C1CCCC1 (configuration not stated)	7%	-6%	-2%	-23%	12%	-20%
Cc1ccc(S(=O)(=O)N(CC(=O)c2ccccc2)C(=O)N2CCN(C)CC2)cc1	1%	-5%	?	-3%	-4%	?
CC(C)NC(=O)c1cc(C2CCCCN2S(=O)(=O)c2cccc3cccnc23)on1 (configuration not stated)	2%	2%	0%	0%	3%	-5%
CCOC(=O)/C(C#N)=C/c1ccc(SC)cc1	1%	0%	-8%	9%	25%	13%
COc1ccc(C(=O)Nc2nc3c(s2)Cc2c(Br)ccc(OC)c2-3)cc1OC	.	-24%	-6%	?	.	?
Cc1ccc(S(=O)(=O)NCC2CCC(C(=O)NCc3cccnc3)CC2)cc1 (configuration not stated)	8%	-15%	12%	?	14%	-37%
COc1cc(NC(=O)c2cc(S(=O)(=O)N3CCCCC3)ccc2N2CCOCC2)cc(OC)c1	-26%	-10%	-23%	21µM*	-24%	21µM*
CCc1ccccc1NC(=O)C1CCCN(c2nnc(-n3c(C)ccc3C)s2)C1 (configuration not stated)	.	-19%	.	21µM*	.	21µM*
SMILES	HT1080-NT tox	HepG2 tox	TGFb inhibitor	TDP1 cell noCPT	HT1080 IDH1KD tx	DT40 TDP1 CPT
Cc1cn([C@H]2C[C@H](O)[C@@H](/C=C/C(=O)NCCc3cccs3)O2)c(=O)[nH]c1=O	20%	6%	37%	6%	24%	3%
COCCn1c(C)cc(C(=O)CSc2nc(C)cc(C)c2C#N)c1C	-13%	-17%	-37%	18µM*	-13%	21µM*
O=C(c1cc(-c2cccnc2)nc2ccc(Br)cc12)N1CCN(c2ncccn2)CC1	-6%	-23%	3%	18µM*	-7%	?
CCN(CC1CCCO1)C(=O)C1CCN(C2CCN(Cc3ccccc3C)CC2)CC1 (configuration not stated)	-4%	-5%	?	?	-10%	?
CCN1CCN(C(=O)c2sc3ncnc(NCC4CCCO4)c3c2C)CC1 (configuration not stated)	.	.	.	-15%	.	-2%
O=C1C=CC(=O)N1N(c1ccccc1)c1ccccc1	-26%	-38%	-33%	21µM*	?	10µM*
C=C[C@@H]1c2cc(C)ccc2N(S(=O)(=O)c2ccc(C)cc2)[C@H](c2ccccc2C(F)(F)F)C1(C#N)C#N	-17%	-3%	-8%	?	-2%	8.2µM*
O=c1[nH]c(=S)[nH]c2c1C(c1ccc(F)cc1)OC(C1CCCCC1)C2 (configuration not stated)	-9%	-23%	?	?	-9%	?
Cc1oc2ccc(O)c(CN3CCCC3)c2c1C(=O)Nc1ccc(C(C)C)cc1	.	-76%	?	23µM*	.	23µM*
